# Experimental data: PubChem BioAssay (NCATS)
# Unmarked numbers belong to inactive results. Results filed as inconclusive are left out. Active and inactive are the calls of the source. Unless noted, calls follow the shape of the dose curve; as a rule, active = well fitted curve in the direction sought with a large enough effect; inconclusive = small, poorly fitted or top-dose-only effect, or another doubt; inactive = no such curve, though single readings can be large; an effect the other way counts as inactive or inconclusive.
# System: not listed separately
# Assay: qHTS Validation Assay to Find Inhibitors of Chronic Active B-Cell Receptor Signaling (AID 485345; active = well fitted curve in the direction sought with a large enough effect in the main read-out, with a control signal flat, not every such curve was filed as active;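 also: 0% = untreated basal cells and 100% = 10 µM MG-132 proteasome inhibitor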)
# Details: ABC-DLBCL cells, chronic BCR signaling reporter, CBG luciferase; series mostly up to 46.1 µM; activity change: at the top concentration
# Text: NIH Molecular Libraries Probe Production Network [MLPCN]
# NIH Chemical Genomics Center [NCGC]
# PI Name: Dr. R. Eric Davis
# Diffuse large B-cell lymphoma (DLBCL) is the most common category of non-Hodgkin lymphoma, with ~20,000 new cases per year in the United States. DLBCL should be regarded as a collection of different neoplasms. Microarray gene expression analysis has defined two principal types of DLBCL, named for their similarity to normal B cell stages or activation states: a germinal center B-cell (GCB) type, and an activated B-cell (ABC) type. In ABC-DLBCL, a constitutive high-level activity of the NF-kappaB family of transcription factors has been observed (1) and NF-kappaB target genes are more highly expressed in ABC primary tumors than in GCB tumors. Functional studies have shown a constitutive high-level activity of the IkappaB (inhibitor of kappa-B) kinase (IKK) complex. […]
# A cell-sensor assay for I-kappa-B-alpha stabilization has been developed. […] Following the addition of doxycycline to induce expression of the luciferases, the green luminescence in control cultures rises only slowly because the CBG fusion partner IkappaBalpha is targeted by IKK activity for rapid degradation. In contrast, green luminescence rises rapidly in the presence of proteasome inhibitors or IKK inhibitors. The rise in red luminescence of CBR is not affected by proteasome or IKK inhibitors, and serves as normalization for cell number and nonspecific effects. […]
# Cells were seeded in 1536-well plates at 5000 cells/4uL in IMDM medium containing 0.5% FBS, w/o phenol red, 1% penicillin/streptomycin. […] The plates were measured on a ViewLux plate reader for green luminescence (540/20 nm filter) and red luminescence (618/8 nm filter). The green and red luminescent signals were corrected for red and green luminescence filter overlap using previously determined filter calibration constants (determined using the procedure outlined in the Promega Technical Manual; REF 4). The %Activity was determined from the ratio of corrected green/red luminescent values. […]
row,SMILES,activity change
1,CCOC(=O)[C@H](CCc1ccccc1)N[C@@H](C)C(=O)N1[C@H](C(=O)O)C[C@H]2CCCC[C@@H]21,-11.9%
2,CC(C)(C)NC[C@H](O)COc1nsnc1N1CCOCC1,0.518%
3,CN=C(N)NCCC[C@H](N)C(=O)O,-1.17%

# Biological target: Beta-2 adrenergic receptor (Homo sapiens) (UniProt P07550)
# Sequence (P07550 whole entry, looked up): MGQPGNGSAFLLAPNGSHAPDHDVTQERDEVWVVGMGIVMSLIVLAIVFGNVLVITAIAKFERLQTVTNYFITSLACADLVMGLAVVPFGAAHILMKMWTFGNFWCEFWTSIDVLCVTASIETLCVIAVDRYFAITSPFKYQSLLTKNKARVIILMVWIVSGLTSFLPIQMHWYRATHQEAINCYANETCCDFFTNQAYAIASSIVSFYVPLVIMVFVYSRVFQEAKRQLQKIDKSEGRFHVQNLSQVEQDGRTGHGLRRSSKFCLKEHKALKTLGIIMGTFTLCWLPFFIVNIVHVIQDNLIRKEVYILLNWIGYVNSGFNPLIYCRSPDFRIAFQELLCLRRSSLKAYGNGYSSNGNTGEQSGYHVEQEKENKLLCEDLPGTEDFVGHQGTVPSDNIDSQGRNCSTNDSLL
# Assay: qHTS validation assay of beta-arrestin-biased ligands of beta2-adrenergic receptor (AID 485366); also: 0% is about no effect
# Details: cell-based beta-arrestin recruitment to ADRB2, qHTS; series mostly up to 46.1 µM; activation: at the top concentration
# Outline: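 Values derive from curve-fitted %Activity of a luminescent beta-arrestin recruitment reporter; compounds tested up to 46 microM on Tango cells for 18 hr at 37 degrees C, 5% CO2.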
row,SMILES,activation
1,CCOC(=O)[C@H](CCc1ccccc1)N[C@@H](C)C(=O)N1[C@H](C(=O)O)C[C@H]2CCCC[C@@H]21,-0.389%
2,NC(N)=NCc1cccc(I)c1,0.437%
3,CN=C(N)NCCC[C@H](N)C(=O)O,-0.854%

# Biological target: Thioredoxin reductase 1, cytoplasmic (Rattus norvegicus) (UniProt O89049)
# Sequence (O89049 whole entry, looked up): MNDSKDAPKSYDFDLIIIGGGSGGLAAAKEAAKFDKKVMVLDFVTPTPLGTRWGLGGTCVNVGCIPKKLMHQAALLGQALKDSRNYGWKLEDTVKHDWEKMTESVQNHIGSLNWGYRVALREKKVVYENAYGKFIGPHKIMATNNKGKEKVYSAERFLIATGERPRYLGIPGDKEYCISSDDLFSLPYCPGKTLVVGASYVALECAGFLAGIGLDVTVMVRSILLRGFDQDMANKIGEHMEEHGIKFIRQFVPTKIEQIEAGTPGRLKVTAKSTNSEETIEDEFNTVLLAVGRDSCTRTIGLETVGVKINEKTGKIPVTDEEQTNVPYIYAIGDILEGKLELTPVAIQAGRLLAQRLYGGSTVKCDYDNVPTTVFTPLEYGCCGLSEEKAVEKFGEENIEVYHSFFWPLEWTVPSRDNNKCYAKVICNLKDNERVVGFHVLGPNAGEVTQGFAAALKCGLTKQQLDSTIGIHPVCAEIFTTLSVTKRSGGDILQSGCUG
# Assay: qHTS Assay for Substrates of Mammalian Selenoprotein Thioredoxin Reductase 1 (TrxR1) (AID 488772);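 also: NADPH fluorescence in the first read after selenite addition and not the 8 min delta; 0% is about no effect; a drop in NADPH fluorescence below the no-compound background marks a TrxR1 substrate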
# Details: purified TrxR1, NADPH consumption substrate assay; series mostly up to 57.1 µM; activity change, negative = NADPH consumption: at the top concentration
# Outline: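 Quantitative HTS in Tris-HCl buffer at pH 7.5 with EDTA and Tween-20, using rat TrxR1, 400 uM NADPH and 400 uM selenite (final). A fall in initial NADPH fluorescence relative to background marked substrate behaviour.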
row,SMILES,"activity change, negative = NADPH consumption"
1,CCOC(=O)[C@H](CCc1ccccc1)N[C@@H](C)C(=O)N1[C@H](C(=O)O)C[C@H]2CCCC[C@@H]21,-8.93%
2,CC(C)(C)NC[C@H](O)COc1nsnc1N1CCOCC1,-10.6%
3,NC(N)=NCc1cccc(I)c1,2.78%
4,CN=C(N)NCCC[C@H](N)C(=O)O,-8.28%

# Biological target: Thioredoxin reductase 1, cytoplasmic (Rattus norvegicus) (UniProt O89049)
# Assay: qHTS Assay for Inhibitors of Mammalian Selenoprotein Thioredoxin Reductase 1 (TrxR1) (AID 488773);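 also: drop in NADPH fluorescence over an 8 min run after selenite addition; % is scaled to controls: 0 for no effect and ±100 for the full control effect; nearly all actives have a fitted effect of over 40% in size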
# Details: purified TrxR1 enzyme activity; series mostly up to 57.1 µM; activity change, negative = inhibition: at the top concentration
# Outline: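 Steps: enzyme (90 nM) plus NADPH (400 uM final), 5 min at ~22 deg C; compound added, 15 min; selenite (400 uM final) added; fluorescence followed for 8 min. Concentration-response curves derived from the normalized delta values.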
row,SMILES,"activity change, negative = inhibition"
1,CCOC(=O)[C@H](CCc1ccccc1)N[C@@H](C)C(=O)N1[C@H](C(=O)O)C[C@H]2CCCC[C@@H]21,0.625%
2,CC(C)(C)NC[C@H](O)COc1nsnc1N1CCOCC1,3.4%
3,NC(N)=NCc1cccc(I)c1,1.71%
4,CN=C(N)NCCC[C@H](N)C(=O)O,2.41%

# Biological target: Flap endonuclease 1 (Homo sapiens) (UniProt P39748)
# Sequence (P39748 whole entry, looked up): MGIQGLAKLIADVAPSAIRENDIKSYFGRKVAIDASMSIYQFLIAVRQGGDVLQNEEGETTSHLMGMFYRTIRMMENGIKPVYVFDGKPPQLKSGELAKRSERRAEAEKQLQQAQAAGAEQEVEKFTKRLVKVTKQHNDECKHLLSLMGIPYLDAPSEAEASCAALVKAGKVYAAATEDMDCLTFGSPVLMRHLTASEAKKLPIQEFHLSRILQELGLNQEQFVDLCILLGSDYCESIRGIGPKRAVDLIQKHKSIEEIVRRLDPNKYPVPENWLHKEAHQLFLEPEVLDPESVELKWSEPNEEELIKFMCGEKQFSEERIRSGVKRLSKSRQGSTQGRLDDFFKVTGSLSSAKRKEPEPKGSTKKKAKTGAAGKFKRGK
# Assay: qHTS Validation Assay for the Inhibitors of Human Flap endonuclease 1 (FEN1) (AID 488816); also: % is scaled to controls: 0 for no effect and ±100 for the full control effect
# Details: FEN1 nuclease activity, fluorogenic DNA substrate; series mostly up to 57.1 µM; activity, negative = inhibition: at the top concentration
# Outline: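 Human FEN1 (10 nM) preincubated 15 min at room temperature with compounds, then flap DNA substrate added at 50 nM final. Fluorescence read at 0 and 15 min; concentration-response fitted with four-parameter Hill equation.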
row,SMILES,"activity, negative = inhibition"
1,CCOC(=O)[C@H](CCc1ccccc1)N[C@@H](C)C(=O)N1[C@H](C(=O)O)C[C@H]2CCCC[C@@H]21,-1.37%
2,CC(C)(C)NC[C@H](O)COc1nsnc1N1CCOCC1,-4.49%
3,NC(N)=NCc1cccc(I)c1,-3.01%
4,CN=C(N)NCCC[C@H](N)C(=O)O,-3.67%

# Biological target: M-phase phosphoprotein 8 (Homo sapiens) (UniProt Q99549)
# Sequence (Q99549 whole entry, looked up): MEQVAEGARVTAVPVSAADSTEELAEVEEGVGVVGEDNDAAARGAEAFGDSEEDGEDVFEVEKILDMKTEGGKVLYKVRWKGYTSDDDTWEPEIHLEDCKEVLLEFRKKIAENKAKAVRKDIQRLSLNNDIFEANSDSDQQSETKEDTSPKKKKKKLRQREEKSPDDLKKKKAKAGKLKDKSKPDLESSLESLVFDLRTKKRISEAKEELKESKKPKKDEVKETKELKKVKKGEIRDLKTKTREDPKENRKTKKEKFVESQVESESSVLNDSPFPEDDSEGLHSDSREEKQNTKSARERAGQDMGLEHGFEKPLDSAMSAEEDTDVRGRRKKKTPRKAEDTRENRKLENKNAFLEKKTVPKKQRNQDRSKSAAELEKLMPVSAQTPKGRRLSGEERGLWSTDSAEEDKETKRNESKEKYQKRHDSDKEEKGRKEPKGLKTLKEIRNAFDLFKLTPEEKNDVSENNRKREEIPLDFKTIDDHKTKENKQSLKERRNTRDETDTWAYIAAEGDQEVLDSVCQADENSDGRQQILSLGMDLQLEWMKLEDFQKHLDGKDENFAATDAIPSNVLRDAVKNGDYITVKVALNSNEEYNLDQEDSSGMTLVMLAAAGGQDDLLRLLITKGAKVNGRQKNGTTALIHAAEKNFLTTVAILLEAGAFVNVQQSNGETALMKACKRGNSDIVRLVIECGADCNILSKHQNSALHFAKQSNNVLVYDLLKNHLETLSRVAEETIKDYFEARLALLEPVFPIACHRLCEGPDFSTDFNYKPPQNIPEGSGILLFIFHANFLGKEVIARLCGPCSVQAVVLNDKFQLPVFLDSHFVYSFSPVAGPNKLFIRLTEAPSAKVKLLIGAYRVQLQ
# Assay: qHTS Validation Assay for Inhibitors for MPP8 Chromodomain Interactions with Methylated Histone Tails (AID 488949); also: nearly all actives have a fitted effect of over 55% in size; also: potency is read from the fitted curve at half-maximal effect;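 as to activity change, negative = inhibition: AlphaScreen signal from MPP8 chromodomain bound to biotinylated H3K9me3 peptide; top concentration of the series differs between compounds; % is scaled to controls: 0 for no effect and ±100 for the full control effect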
# Details: AlphaScreen MPP8 binding to H3K9me3 peptide; series mostly up to 57.1 µM; activity change, negative = inhibition: at the top concentration
# Outline: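 MPP8 (50 nM) was preincubated with biotinylated H3(1-18)K9me3 peptide (50 nM) in PBS pH 7.4, 0.01% Tween-20 for 30 min at room temperature, then with compounds for 30 min; binding was detected by AlphaScreen.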
SMILES,"activity change, negative = inhibition",Potency
CCOC(=O)[C@H](CCc1ccccc1)N[C@@H](C)C(=O)N1[C@H](C(=O)O)C[C@H]2CCCC[C@@H]21,-6.23%,–
CC(C)(C)NC[C@H](O)COc1nsnc1N1CCOCC1,15.7%,–
NC(N)=NCc1cccc(I)c1,–,inactive
CC(=O)OCC1=C(C(=O)O)N2C(=O)[C@@H](NC(=O)CSc3ccncc3)[C@H]2SC1,–,31.6 µM (active)
CN=C(N)NCCC[C@H](N)C(=O)O,2.84%,–

# Biological target: Chromobox protein homolog 1 (Homo sapiens) (UniProt P83916)
# Sequence (P83916 whole entry, looked up): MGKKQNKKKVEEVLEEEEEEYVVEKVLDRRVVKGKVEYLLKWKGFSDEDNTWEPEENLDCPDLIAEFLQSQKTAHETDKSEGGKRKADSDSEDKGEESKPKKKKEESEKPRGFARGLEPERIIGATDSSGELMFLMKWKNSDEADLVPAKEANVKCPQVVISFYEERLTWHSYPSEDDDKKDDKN
# Assay: qHTS Validation Assay for Inhibitors of HP1-beta Chromodomain Interactions with Methylated Histone Tails (AID 488953);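 also: loss of AlphaScreen luminescence from HP1-beta binding biotinylated H3K9me3 peptide; % is scaled to controls: 0 for no effect and ±100 for the full control effect; nearly all actives have a fitted effect of over 50% in size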
# Details: HP1-beta chromodomain / methylated histone peptide binding assay; series mostly up to 114 µM; activity change, negative = inhibition: at the top concentration
# Outline: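 Measured as loss of AlphaScreen luminescence from streptavidin donor and nickel acceptor beads (10 ug/mL final) bridging HP1-beta and biotin-H3(1-18)K9me3, each 50 nM. Compounds met the preassembled complex for 30 min at RT.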
row,SMILES,"activity change, negative = inhibition"
1,CCOC(=O)[C@H](CCc1ccccc1)N[C@@H](C)C(=O)N1[C@H](C(=O)O)C[C@H]2CCCC[C@@H]21,11.6%
2,CC(C)(C)NC[C@H](O)COc1nsnc1N1CCOCC1,15.8%
3,NC(N)=NCc1cccc(I)c1,-6.06%
4,CN=C(N)NCCC[C@H](N)C(=O)O,-4.47%
